Laboratory results: PubChem BioAssay (NCI)
This is part of a sample that, as a whole, favours compounds with a hit. Of some 79,000 tested, about 15% had one in any assay. Values without a mark were called inactive. Active and inactive are the calls of the source. Rule as the data show it: active = growth inhibition above about 70%; inactive = the rest.

Assays:
[1] = NCI Yeast Anticancer Drug Screen. Data for the rad50 strain (AID 155);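 also: 0% = growth of vehicle-only cultures of the same strain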; conditions: S. cerevisiae rad50 strain growth inhibition; at 50.0 µM; hits give high values
How it was run: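 DNA repair mutant yeast, compound exposure, growth read-out; inhibition is taken relative to vehicle.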

[2] = NCI Yeast Anticancer Drug Screen. Data for the mec2-1 strain (AID 157); conditions: S. cerevisiae mec2-1 strain, at 50.0 µM, hits give high values
How it was run: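 mec2-1 yeast strain, carrying an alteration in DNA damage repair or cell cycle control, was exposed to compounds; growth inhibition was measured relative to vehicle-treated controls.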

[3] = NCI Yeast Anticancer Drug Screen. Data for the sgs1 mgt1 strain (AID 161);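 also: 0% = growth of cultures given vehicle only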; conditions: S. cerevisiae sgs1 mgt1 strain, at 50.0 µM, hits give high values
How it was run: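 Growth of a repair-deficient yeast mutant was monitored after compound treatment and expressed as inhibition relative to vehicle-treated cultures.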

[4] = NCI Yeast Anticancer Drug Screen. Data for the cln2 rad14 strain (AID 165);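 also: 0% = growth equal to vehicle treated cultures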; conditions: S. cerevisiae cln2 rad14 strain, at 50.0 µM, hits give high values
How it was run: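 Yeast carrying cln2 and rad14 alterations (cell cycle control and DNA damage repair) were exposed to compounds. Growth inhibition was measured against vehicle-treated controls.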

[5] = NCI Yeast Anticancer Drug Screen. Data for the bub3 strain (AID 167); conditions: S. cerevisiae bub3 mutant strain, at 50.0 µM, hits give high values
How it was run: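 In this screen, a yeast mutant lacking normal mitotic checkpoint function is challenged with compound. Relative growth versus vehicle gives the inhibition value.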

[6] = NCI Yeast Anticancer Drug Screen. Data for the mlh1 rad18 strain (AID 175); conditions: S. cerevisiae mlh1 rad18 strain growth inhibition; at 50.0 µM; hits give high values
How it was run: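 Growth inhibition of the yeast strain was measured after compound exposure and expressed relative to vehicle-treated controls. The strain carries defined defects in DNA damage repair.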

| Compound | growth inhibition [1] | growth inhibition [2] | growth inhibition [3] | growth inhibition [4] | growth inhibition [5] | growth inhibition [6] |
| --- | --- | --- | --- | --- | --- | --- |
| CCCCCCCCCC(=O)N/N=C/c1ccco1 | 51.7% | 59.6% | 63% | 44.9% | 69.4% | 78% (active) |
| COCCOCOC(C)(C)[C@H](CCO)O[Si](c1ccccc1)(c1ccccc1)C(C)(C)C | 91.9% (active) | 96.5% (active) | 37.6% | 91.6% (active) | 91.4% (active) | 95.8% (active) |
| CNC(=S)Nc1ccccc1 | -21.3% | -33.8% | 3.55% | -8.15% | -5.35% | 18.8% |
| NC1=NS(=O)(=O)Nc2nc(-c3ccc([N+](=O)[O-])cc3)[nH]c21 | -43% | -45.8% | -53% | -22.4% | -38.2% | -45% |
| CCCCCC/C=N\OC(N)=O | 12.9% | 15.2% | -4.9% | -12.9% | 3.35% | 11.8% |
| CCCCCCO[Si](OCCCCCC)(OCCCCCC)OCCCCCC | -35.1% | -32.4% | -10.8% | 17.4% | -17.8% | -17.4% |
| CCOCCC(=N)OCC | 11.2% | -4.7% | 7.9% | 9.45% | 4.2% | 13.6% |
| CC(C)c1nc2c([nH]1)c(=O)n(C)c(=O)n2C | 30.2% | 6.85% | 26.4% | 18% | 2.8% | 17.9% |
| NC(CCC(=O)O)C(=O)NC(Cc1c[nH]c2ccccc12)C(=O)O (configuration not stated) | -12.7% | 12.3% | -5.05% | -23.1% | -22.4% | -24.6% |
| CCC1C(=O)OCc2c1cc1n(c2=O)C(CC)c2c-1nc1ccccc1c2Cl (configuration not stated) | 57.4% | 14.6% | 8.15% | -28.3% | -2.95% | 4.55% |
| O=C1NC(=S)S/C1=C/C=C/c1ccccc1[N+](=O)[O-] | 2.95% | 0.85% | -3.9% | -16.6% | 42.5% | -16.6% |
| C/C=C/COc1cc2c(cc1C(C)c1ccc(OC)cc1)OCO2 (configuration not stated) | -9.3% | -0.95% | -6.15% | 24.4% | -3.85% | -1.2% |
| CCn1c(SCC(=O)N/N=C/c2ccccc2)nc2ccccc2c1=O | 5.65% | 6.95% | 3.8% | -4.55% | -1.3% | -33.7% |
| CC(O)(c1ccco1)c1nc2ccccc2s1 (configuration not stated) | -10.4% | 15.6% | 0.55% | -6.2% | -1.25% | -11.8% |
| Nc1nc(Sc2ccccn2)ccc1[N+](=O)[O-] | 0.25% | -12.8% | -2.1% | -27.1% | -12.1% | -6.45% |
| Cc1ccc(Nc2nnc(Nc3ccc(C)cn3)c3ccccc23)nc1 | -10.7% | -12.4% | -4.55% | -18.8% | 4.1% | -7.95% |
| NC(CC1C=CCCC1)C(=O)O (configuration not stated) | -26.4% | -16.1% | 1.85% | -52.3% | 7.1% | -4.3% |
| CCOP(=O)(OCC)C(C(=O)OC)C(=O)C(=O)Nc1c(C)cc(Br)cc1C (configuration not stated) | -42.1% | -17.2% | -23.9% | -1.8% | -3.85% | -17.6% |
| CC(C)(C#N)NC(=O)NC(C)(C)C(N)=O | -4.1% | 2.25% | -3.25% | -50.2% | 9.5% | -1.4% |

| Compound | growth inhibition [1] | growth inhibition [2] | growth inhibition [3] | growth inhibition [4] | growth inhibition [5] | growth inhibition [6] |
| --- | --- | --- | --- | --- | --- | --- |
| O=S1(=O)CCC(N(N=C2CCCCC2)c2ccccc2)C1 (configuration not stated) | 96.5% (active) | 98.3% (active) | 98.5% (active) | 96.8% (active) | 98.4% (active) | 98% (active) |
| Cc1ccc(C)c(NCc2ccccc2)c1 | 41.6% | 20.1% | 8.85% | -16.9% | 36.9% | 24.3% |
| C/C(=N/NC(=S)NNC(=S)N(C)c1ccccc1)c1nccc2ccccc12 | 85.8% (active) | 87% (active) | 86% (active) | 79.2% (active) | 76.6% (active) | 79.8% (active) |
| COc1cc(CNC(=S)CCCCCCCCCCC(C)C)ccc1O | -20.1% | -23.6% | -4.5% | -26.4% | 15.2% | -21.4% |
| C(=Nc1cnc2ccccc2c1)c1ccc2ccccc2n1 | -5.3% | -13.4% | -11.3% | -6.2% | -55.9% | -14.8% |
| CCOC1CN=C(Nc2cccc3ccccc23)S1 (configuration not stated) | -51.6% | -33.3% | -27.9% | -2.65% | -34.4% | -29.8% |
| O=C1C(NCCc2ccc(O)c(O)c2)=CC(=O)c2ncccc21 | 35.5% | 34.6% | 32.1% | 24.1% | 6.3% | -5.35% |
| C1CCC2(CCC34CCCCC3CCCC4)CCCCC2C1 (configuration not stated) | 99.5% (active) | 99.7% (active) | 99.5% (active) | 99.3% (active) | 99.5% (active) | 98.2% (active) |
| COc1ccc(CC2Cc3ccccc3CC(=O)N2)cc1OC (configuration not stated) | 36.5% | -54.3% | -4.4% | 3.65% | 25.6% | -38.1% |
| Cn1c(-c2ccc3c(c2)OCO3)cc(=O)c2ccccc21 | -11.2% | -17.6% | -4.9% | -4.55% | 4.85% | 0.6% |
| N#CC1(c2ccccc2)C(c2ccccc2)=C1c1ccccc1 | 1.75% | 5.15% | 2.25% | -4.55% | 8.7% | -8.95% |
| COc1ccc(/C=C\c2cc(OC)c(OC)c(OC)c2)cc1OCC(=O)O | -5.95% | -1.75% | 13% | 8.65% | -10.4% | -52.5% |
| O=[N+]([O-])c1ccc(/C(=C/c2ccc(F)cc2)S(=O)(=O)c2ccccc2)o1 | 37.4% | 19.4% | 50.3% | -0.65% | 8.4% | 39.4% |
| O=C(O)c1ccc2c(c1)S(=O)(=O)NC2=O | 1.15% | 10.2% | 13% | -26.1% | 12.1% | -8% |
| COC(=O)N/N=C/c1cccc(C)n1 | -5.55% | 2.05% | -4.55% | 0.7% | -5.25% | -11.6% |
| COc1ccc(C(=O)c2ccc(OC)cc2)cc1 | -15.1% | -27.1% | -3.1% | -17.6% | 1.6% | -15.1% |
| COc1cc(/C=C/C(=O)NCCc2c[nH]c3ccc(O)cc23)ccc1O | -9.25% | -0.75% | 9.3% | 11.8% | 3.15% | 6.75% |
| c1ccc(C2Nc3ccccc3C3OCCCC23)cc1 (configuration not stated) | 2.35% | -4.3% | 9.8% | -9.4% | -20.6% | 1.7% |
